Measurements published in PubChem BioAssay AID463173 (ICCB-Longwood Screening Facility, Harvard Medical School, 2010).
About 4,300 (8.3%) of roughly 52,000 compounds were called active. Cut-off read from the data, not from the text of the source: active = survival mostly below about 52% (no sharp cut-off); inactive = mostly above about 56%. The full list was thinned out, with actives kept by preference.

These compounds were tested on DeltatarO mutant (assay: growth inhibition of S. aureus wild type versus tarO mutant, primary screen, teichoic acid synthesis inhibitors, RN4220, OD600 (AID 463173)). Conditions: OD600, 18 h, active compounds read low, screened at 18.75 µg/mL (by protocol).
With `Cc1cccc(N2CCN(C(=O)c3cc(S(=O)(=O)N4CCC(C)CC4)cn3C)CC2)c1C` the survival was 58% (inactive).
With `O=C(O)c1cccc2cc[nH]c12` the survival was 101% (inactive).
`CCC(=O)N1CCc2cc(Br)cc(S(=O)(=O)N3CCN(c4ccccc4)CC3)c21` was tested, and the survival was 73% (inactive).
In the case of `Cn1nccc1C(=O)NCc1ccc2c(c1)CCN2C(=O)c1ccc(F)cc1`, the survival is reported as 65% (inactive).
In the case of `COCCNC(=O)C(=O)Nc1c2c(nn1-c1ccccc1)CS(=O)(=O)C2`, the survival is reported as 92% (inactive).
For `CCOc1ccc(Cn2nnc3c(=O)[nH]c(C4CCN(C(=O)c5ccccc5)CC4)nc32)cc1`, the survival was 4% (active).
With `Cc1ccc(CS(=O)(=O)c2ncc(Cl)c(C(=O)Nc3nnc(C(C)C)s3)n2)cc1` the survival was 54% (inactive).
With `CCOc1ccc(NC(=O)c2cc3c(n(-c4ccc(OC)cc4)c2=O)CC(C)(C)CC3=O)cc1` the survival was 60% (inactive).
In the case of `COc1cccc(CNC(=O)c2cc3cccc4c3n2CC(C)S4)c1OC` (stereo unspecified), the survival is reported as 84% (inactive).
In the case of `Cc1ccccc1CSc1cn(CC(=O)N2CCCCCC2)c2ccccc12`, the survival is reported as 68% (inactive).
With `COC(=O)c1c(NC(=O)CCCOc2cccc(C)c2)sc2c1C(C(=O)OC)CC2` (stereo unspecified) the survival was 0% (active).
In the case of `CCN(C(=O)Cn1nnc2sc3c(c2c1=O)CCC(C(C)(C)C)C3)c1cccc(C)c1` (stereo unspecified), the survival is reported as 78% (inactive).
In the case of `Cn1c(NCc2cccc(Cl)c2)nc2ccccc21`, the survival is reported as 104% (inactive).
For `Cc1ccccc1-n1c(SCC(=O)N(C(C)C)C(C)C)nnc1-c1cccnc1`, the survival was 99% (inactive).
In the case of `COCCNC(=O)c1ccc2c(c1)N(Cc1c(F)cccc1Cl)C(=O)c1ccccc1S2`, the survival is reported as 78% (inactive).
`Cc1cccc(/C=N/NC(=O)c2ccccn2)c1O` was tested, and the survival was 5% (active).
For `COc1ccc(NC(=O)C2CCN(c3ccc(Sc4ccc(C)cc4)nn3)CC2)cc1`, the survival was 74% (inactive).
In the case of `CCc1ccc(NC(=O)Cn2c(=O)n(-c3ccccc3)c(=O)c3ccc(C(=O)NCc4ccc5c(c4)OCO5)cc32)cc1`, the survival is reported as 112% (inactive).
With `Cc1ccn2c(Nc3ccc(F)cc3)c(-c3ccccn3)nc2c1` the survival was 105% (inactive).
For `CC(C)CNC(=O)C1CCN(S(=O)(=O)c2ccc(-n3cnnn3)cc2)CC1`, the survival was 86% (inactive).
With `O=C(c1ccc(F)cc1F)N1CCC(c2noc(-c3ccc(S(=O)(=O)N4CCCC4)cc3)n2)CC1` the survival was 97% (inactive).
With `CCOC(=O)c1cnc2ccccc2c1NCC(C)O` (stereo unspecified) the survival was 89% (inactive).
With `CC(C)CC(=O)Nc1cccc(-c2cn3cccnc3n2)c1` the survival was 83% (inactive).
In the case of `Oc1ccc(NCc2ccc(OCc3ccccc3Cl)cc2)cc1`, the survival is reported as 35% (active).
With `CC(=O)N1CCOc2cc(S(=O)(=O)NCc3ccccc3Cl)c(C)cc21` the survival was 85% (inactive).
For `COc1cc(C(=O)N2CCC(c3ccncc3)CC2)cc(OC)c1OC`, the survival was 88% (inactive).
In the case of `CC(=O)c1ccc(NC(=O)Cn2c(=O)nc(-c3ccccc3)c3cc(Cl)ccc32)cc1`, the survival is reported as 115% (inactive).
`Cc1ccc(OCCSc2nc3ccccc3n2CC(=O)N2CCCCC2)cc1C` was tested, and the survival was 46% (active).
`COc1ccc(-c2nc(-c3ccccc3)c(-c3ccc(F)cc3)[nH]2)c(OC)c1C` was tested, and the survival was 5% (active).
With `Cc1ccc(-n2c(=O)c3ccc(C(=O)NCc4ccccc4Cl)cc3n(CC(=O)Nc3ccc(C)cc3C)c2=O)cc1` the survival was 79% (inactive).
For `Cc1ccc(C(=O)N(Cc2sccc2C)C2CCS(=O)(=O)C2)cc1` (stereo unspecified), the survival was 76% (inactive).
For `Cc1nn2c(=O)cc(COc3ccc(/C=C(\C#N)C(=O)Nc4ccc(F)cc4)cc3)nc2s1`, the survival was 58% (inactive).
For `CCc1ccc(-n2nc3ccc(NC(=O)c4cc5ccccc5o4)cc3n2)cc1`, the survival was 65% (inactive).
`COc1ccc(Cn2ccc3nc(C)c(C(=O)Nc4ccc(OC)cc4)cc3c2=O)cc1` was tested, and the survival was 89% (inactive).
With `CCOC(=O)CSc1nc2cc(OC)c(OC)cc2c2nc(-c3ccccc3)nn12` the survival was 59% (inactive).
`COc1ccc(OC)c(CCNC(=O)C(C)n2c(C)c3cnn(-c4ccccc4)c(=O)c3c2C)c1` (stereo unspecified) was tested, and the survival was 82% (inactive).
For `CC[N+](C)(C)Cc1ccco1`, the survival was 80% (inactive).
In the case of `Cc1cc2nc(-c3cccc(NC(=O)COc4ccc(C(C)C)cc4)c3)oc2cc1C`, the survival is reported as 50% (inactive).
For `Clc1ccc(CCNc2nc3cc(Cl)c(Cl)cc3n3cnnc23)cc1`, the survival was 91% (inactive).
In the case of `Cc1ccc(CNC(=O)c2ccc3c(c2)CCN3S(=O)(=O)c2ccccc2)cc1`, the survival is reported as 37% (active).
`COCCCn1c(SCC(=O)N2CC(=O)Nc3ccccc32)nnc1-c1ccoc1C` was tested, and the survival was 79% (inactive).
`O=C(Nc1nnc(S(=O)(=O)N2CCc3ccccc32)s1)c1cccc(Cl)c1` was tested, and the survival was 1% (active).
For `COc1ccc(CCn2c3c(c(=O)[nH]c2=O)C(NC(=O)c2ccc(C(C)(C)C)cc2)(C(F)(F)F)C(=O)N3)cc1OC` (stereo unspecified), the survival was 91% (inactive).
For `CCOC(=O)c1ccc(NC(=O)Cn2nc(C)c3nn(-c4ccc(Cl)cc4)c(C)c3c2=O)cc1`, the survival was 102% (inactive).
`O=C(NCCc1ccccc1)c1ccc2c(c1)N(Cc1ccccc1Cl)C(=O)c1ccccc1S2` was tested, and the survival was 94% (inactive).
With `CCN(CC)C(=O)C1CCCN(c2ncnc3onc(C)c23)C1` (stereo unspecified) the survival was 99% (inactive).
For `O=S(=O)(c1ccc(Cl)cc1)c1nnn2c1nc(N1CCCCC1)c1sccc12`, the survival was 52% (inactive).
For `Cc1ccc2oc(-c3ccc(C)c(NC(=O)C(C)(C)Oc4ccc(Cl)cc4)c3)nc2c1`, the survival was 13% (active).
`Cc1cc2c(cc1S(=O)(=O)N(C)CC(=O)Nc1cccc(C#N)c1)OCC(=O)N2` was tested, and the survival was -2% (active).
For `Cc1ccc(S(=O)(=O)c2nc(-c3cccs3)oc2N2CCCCC2)cc1`, the survival was 39% (active).
In the case of `COc1ccc(CNC(=O)C2CCN(S(=O)(=O)c3ccc(C)cc3)CC2)cc1`, the survival is reported as 56% (active).
`Cc1nc(N2CCCCC2)c(C#N)c2c1COC(C)(C)C2` was tested, and the survival was 81% (inactive).
For `CCCOC(=O)c1c(-c2ccccc2)c(-c2ccccc2)nn(C)c1=O`, the survival was 60% (inactive).
With `CCCn1c(NCc2ccc(N(CC)CC)cc2)nc2ccccc21` the survival was 29% (active).
In the case of `O=C(O)CC1CCCC(c2ccccc2)C1=O` (stereo unspecified), the survival is reported as 91% (inactive).
In the case of `CC(C)NC(=O)CCC(=O)N1Cc2ccccc2Oc2ncccc21`, the survival is reported as 0% (active).
`CN1CCC(OC(=O)c2ccc(Cl)cc2Cl)CC1` was tested, and the survival was 101% (inactive).
`COc1ccc(C)cc1NC(=O)N(C(C)C)C1CCN(C(C)=O)CC1` was tested, and the survival was 75% (inactive).
With `O=C(c1ccco1)N1CCN(c2c3c(nc4cc(-c5cccc(F)c5)nn24)CCCC3)CC1` the survival was 70% (inactive).
For `Cc1ccc(NC(=O)c2nc(S(C)(=O)=O)ncc2N(Cc2ccco2)Cc2ccco2)cc1C`, the survival was 50% (inactive).
With `COc1ccc(CCNC(=O)CCn2c(=O)c3cccn3c3ccc(F)cc32)c(OC)c1OC` the survival was 39% (active).
